The entries come from a sample that favours hits as a whole.
NS1 inh: qHTS Assay for Inhibitors of Influenza NS1 Protein Function | AID 2326, 2010 | Potency, µM (titrated, usually from 46.1 µM), for the others: at the top dose activity, positive = more growth | 0.4% of 270,000 active; calls by dose curve; further: potency means the concentration at half of the fitted maximal effect; actives are rising curves; nearly all actives have a fitted effect of over 50% in size
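Growth recovery, yeast-based: influenza A NS1 expressed in S. cerevisiae causes slow growth, and suppressors are detected by OD600. The parent strain without NS1 is used as positive control.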
SARS PLP yeast: qHTS of Yeast-based Assay for SARS-CoV PLP. S. cerevisiae expressing SARS-CoV PLpro, growth rescue. Potency, µM (series often up to 32.9 µM), for inactives: at the highest dose activity, positive = growth rescue, most hits filed as activators. 0.19% of 330,000 active. AID 485353, 2010; calls by dose curve; further: potency means the concentration at half of the fitted maximal effect; 0% is about no effect; nearly all actives have a fitted effect of over 55% in size
TbPYK inhibitor: qHTS of Trypanosoma Brucei Inhibitors | Potency, µM (top dose mostly 76.8 µM), for the others: at the top dose activity, negative = inhibition, actives largely listed as inhibitors | pyruvate kinase (Trypanosoma brucei), Q57TT1 | 0.12% of 410,000 active | TbPYK enzyme, Kinase-Glo Plus ATP luminescence, 45 min; further: potency means the concentration at half of the fitted maximal effect; on the % scale 0 is the no-effect control and ±100 the full control effect; nearly all actives have a fitted effect of over 50% in size
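TbPYK + substrate in 50 mM TEA pH 7.2, 100 mM KCl, 10 mM MgCl2, 0.05% BSA, 0.01% Tween-20; cpd pinned; ADP 130 uM final; 45 min RT; Kinase-Glo Plus 10 min; luminescence endpoint.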
Shiga inhibitor: A qHTS for Small Molecule Inhibitors of Shiga Toxin; Vero cells, Shiga toxin protein synthesis inhibition reporter; inhibition, % at 38.7 µM; 9.2% of 290,000 active; AID 2315, 2010; in the data active means inhibition mostly above about 28%, no sharp cut-off; inactive means mostly below about 43%; further: 0% is about no effect
LmPK inh: qHTS Assay for Inhibitors of Leishmania Mexicana Pyruvate Kinase (LmPK). Potency, µM (top dose mostly 57.5 µM), inactives show at the highest dose activity change, negative = inhibition, usual class: inhibitors. Q27686. 0.37% of 290,000 active. AID 1721, 2009. purified LmPK, Kinase-Glo ATP luminescence, 1 h; further: potency means the concentration at half of the fitted maximal effect; on the % scale 0 is the no-effect control and ±100 the full control effect
Target sequence (Q27686 whole entry, looked up): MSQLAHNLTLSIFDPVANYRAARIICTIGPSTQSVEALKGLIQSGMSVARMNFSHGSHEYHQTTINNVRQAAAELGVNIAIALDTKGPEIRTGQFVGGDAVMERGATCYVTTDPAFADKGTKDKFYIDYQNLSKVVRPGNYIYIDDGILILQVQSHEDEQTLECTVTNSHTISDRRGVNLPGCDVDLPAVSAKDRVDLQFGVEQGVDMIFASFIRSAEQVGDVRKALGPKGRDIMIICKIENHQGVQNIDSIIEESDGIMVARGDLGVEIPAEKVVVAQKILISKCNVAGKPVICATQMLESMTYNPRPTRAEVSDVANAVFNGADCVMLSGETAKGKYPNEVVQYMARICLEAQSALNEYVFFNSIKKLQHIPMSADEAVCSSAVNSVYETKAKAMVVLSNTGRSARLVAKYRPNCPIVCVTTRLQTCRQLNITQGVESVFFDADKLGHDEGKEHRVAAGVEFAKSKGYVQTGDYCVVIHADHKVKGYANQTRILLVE
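Purified LmPK (0.1 nM) with 0.5 mM PEP and 0.1 mM ADP in imidazole buffer pH 7.2 with MgCl2/KCl, 1 h at room temperature. ATP formed was read by luciferase luminescence and normalized to no-enzyme and uninhibited controls.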
CHX counter: Cycloheximide Counterscreen for Small Molecule Inhibitors of Shiga Toxin; AID 2314, 2010; max response, %; 12% of 300,000 active; cell reporter, cycloheximide protein synthesis inhibition counterscreen; in the data active means max response mostly above about 13%, no sharp cut-off; inactive means mostly below about 14%; further: read at 38.3 µM for the half of the compounds with a filed dose; 0% is about no effect
Numbers without * were called inactive; ? = inconclusive; . = no result shown; [ ] = dose if it differs, or a comment. Unless noted, the call rests on the fitted dose curve; in most records, active means well fitted curve in the direction sought with a large enough effect; inconclusive means small, poorly fitted or top-dose-only effect, or another doubt; inactive means no such curve, though single readings can be large; an effect the other way counts as inactive or inconclusive.

SMILES | NS1 inh | SARS PLP yeast | TbPYK inhibitor | Shiga inhibitor | LmPK inh | CHX counter
CNCCc1c[nH]c2ccc(O)cc12 | 0% | . | -12% | . | . | .
Cc1cc(SCC(=O)c2cccs2)n2nc(C)c(-c3ccccc3)c2n1 | ? | 4% | -16% | 39* | 4% | 39*
CCCC(C)NC(=O)c1ccc(-c2ccccc2)cc1 (stereo not drawn) | . | -9% | . | 86* | 4% | 27*
CC(C)(C)C1=NN(C(=O)c2ccccc2)C(O)(C(C)(C)C)C1 (stereo not drawn) | -3% | 0% | -6% | 34* | -4% | 13*
Cc1cccc(/C=N/n2c(-c3ccccn3)n[nH]c2=S)c1 | 10% | 7% | . | 47* | 10% | 35*
O=[N+]([O-])c1ccccc1CSc1nnc2ccccn12 | . | -1% | 4% | 53* | 0% | 40*
Cc1ccsc1/C=N/NC(=O)c1ccncc1 | . | 0% | 0% | 21 | -2% | 8
CCCN1CCC(=O)N([C@H](CSc2ccc(C)cc2)CC(C)C)CC1 | -5% | 1% | -4% | 62* | 5% | 71*
OC[C@H]1OC(O)[C@H](O)[C@@H](O)[C@@H]1O (stereo partly drawn) | . | . | . | -9 | . | -4
c1ccc(NCc2nc(-c3ccccc3)no2)cc1 | -25% | -1% | -2% | 155* | 1% | 56*
CC1(C(=O)NCc2ccccc2Br)CCN1C(=O)Cc1ccc(-c2ccccc2)cc1 (stereo not drawn) | . | . | 3% | . | . | .
O=C(Nc1ccc(OC(F)(F)F)cc1)c1cnccn1 | -3% | 1% | 1% | 101* | -7% | 55*
COc1ccc(C(=O)NC2CCc3ccccc32)cc1OC1CCN(C(C)C)CC1 (stereo not drawn) | -1% | -3% | -8% | 47* | -5% | 14*
O=c1c2ccccc2sn1-c1ccccc1 | -107% | -23% | ? | 25 | ? | 24*
NNC(=O)c1ccc(OCC2CC(c3ccc(Cl)cc3)=NO2)cc1 (stereo not drawn) | 12% | -1% | -1% | 40* | 6% | 22*
Clc1cc(Cl)c2nc(N3CCCC3)sc2c1 | -7% | . | -16% | . | . | .
COc1ccc(NC(=O)CCc2c(C)nc3nc(CNC(=O)OC(C)(C)C)nn3c2C)cc1OC | . | . | -3% | . | . | .
CCOC(=O)c1sc(-c2ccccc2)cc1N | -11% | -13% | 9% | 116* | 0% | 59*
Nc1ccc(C#Cc2ccccc2)cc1 | -11% | 3% | 1% | 64* | 5% | 41*
CC1(C(=O)Nc2cnc3ccccc3c2)CCN1CCc1ccccc1 (stereo not drawn) | . | . | 2% | . | . | .
Cc1cc(=O)[nH]c(NN=C2CCC(C(C)(C)C)CC2)n1 (stereo not drawn) | 3% | 0% | -6% | 25 | 1% | 17
C/C(=N\NC(=O)COc1ccc(C(C)(C)C)cc1)c1ccc2c(c1)OCCO2 | 1% | -17% | 5% | 28 | -1% | 9
COc1cccc(C(=O)CSc2nnc(-c3cccs3)o2)c1 | 3% | -7% | 0% | 15 | 3% | -2
Cc1cccc(-n2ncc3c(N(C)Cc4ccccc4)ncnc32)c1 | -36% | -6% | 0% | 97* | 0% | 57*
Cc1ccc(OCc2nc(-c3ccc(C(=O)N4CCN(c5cc(Cl)ccc5C)CC4)cc3)oc2C)cc1 | . | . | -9% | . | . | .
SMILES | NS1 inh | SARS PLP yeast | TbPYK inhibitor | Shiga inhibitor | LmPK inh | CHX counter
Cc1ccc2nc(CNC(=O)C3CCC(=O)N(Cc4ccccc4F)C3)cn2c1 (stereo not drawn) | 1% | -1% | -2% | -4 | -12% | -1
CCCNC(=O)CSc1nccn1Cc1ccco1 | 5% | 0% | 2% | -9 | 0% | 7
CC(=O)c1cccc(NC(=O)C(=O)Nc2cccc3ccccc23)c1 | 0% | 1% | 6% | 32* | 9% | 22*
CC[C@@H]1CC2=C(C(=O)OC(C)(C)O2)[C@H](c2ccc(F)cc2)O1 | . | . | -3% | . | . | .
COc1ccc(-c2csc(Nc3ncccc3C)n2)cc1 | 15% | -116% | 3% | -2 | ? | -5
N/C(=N\OC(=O)c1ccc(Br)cc1)c1ccccc1 | -78% | -7% | -19% | 144* | ? | 66*
Cc1ccsc1/C=N/NC(=O)Nc1ccccc1 | . | -2% | 4% | 57* | -2% | 31*
Cc1ccccc1-c1nnc(SCc2ccccc2)o1 | -60% | -17% | 3% | 84* | -2% | 32*
O=C(NNC(=O)C1COc2ccccc2O1)c1ccccc1O (stereo not drawn) | . | 4% | 0% | . | . | .
COc1ccc(Cc2c(N)nc(C)nc2N)cc1 | . | 1% | -2% | 5 | -5% | -6
O=C(NC(=S)Nc1ccc2c(c1)OCCO2)c1ccccc1 | -38% | -21% | 3% | 73* | -18% | 55*
Cc1ccc2oc(C(=O)Nc3cccc(-c4nc5ccccc5s4)c3)c(C)c2c1 | . | . | -8% | . | . | .
CC(C)c1ccc(NC(=O)CSc2nc3ccccc3nc2Cc2ccccc2)cc1 | . | . | 5% | . | . | .
O=C(Nc1ccc2nc(-c3cccnc3)[nH]c2c1)c1ccccc1F | 12% | 0% | -18% | 28 | -2% | 15*
CCOc1cccc(C(=O)Nc2nnc(-c3ccco3)s2)c1 | -7% | 6% | -13% | 92* | -6% | 31*
COc1ccc(/C(=N\Nc2ccccc2C(=O)O)c2ccccc2)cc1 | . | -4% | -3% | 169* | 14% | 29*
CCOC(=O)NC(NC(=S)Nc1ccc(OC)cc1)C(Cl)(Cl)Cl (stereo not drawn) | 2% | -14% | -5% | -14 | 2% | 1
CC(=O)Nc1ccc(OCc2nnc(-c3ccccc3)o2)cc1 | -9% | -10% | -7% | 8 | 2% | -3
CCc1cc(-c2nnn(CCC3COCCO3)c2C(C)(C)O)ccc1-c1cn(CCc2c[nH]c3ccccc23)nn1 (stereo not drawn) | . | . | 1% | . | . | .
Clc1ccc(-c2csc(Nc3ccccc3)[n+]2Cc2ccco2)c(Cl)c1 | -3% | -14% | -13% | 110* | 2% | 48*
COc1cc(/C=N/NC(N)=S)ccc1OCC(=O)N1CCOCC1 | 3% | -4% | -5% | -15 | -4% | -8
CC(NC(=O)c1ccccc1NC(=O)c1nsc2ccccc12)c1ccccc1 (stereo not drawn) | . | . | 4% | . | . | .
c1ccc(-n2ncc3c(NC4CCCCCC4)ncnc32)cc1 | -6% | -3% | -4% | 62* | 5% | 45*
CC1=C(C(=O)OCc2ccc(C)cc2)C(c2ccccc2F)CC(=O)N1 (stereo not drawn) | . | . | -8% | . | . | .
O=C(NCc1ccccc1)c1ccc(Br)o1 | -6% | -6% | -1% | -14 | 2% | 6
